The nature of test [1]: qHTS of pediatric cancer cell lines to identify multiple opportunities for drug repurposing: Primary screen for A673 cells (AID 1347092). Note: nearly all actives have a fitted effect of over 45% in size. The procedure, abridged:
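A673 cells (500-1,000 cells/well) were treated 48 hours at 37 degrees C with compounds at 11-point (0.78 nM to 46 µM) or 8-point (0.59 nM to 46 µM) dilutions. Viability read by CellTiter-Glo luminescence; concentration-response curves fitted.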
(Quantitative high-throughput screening tests each substance at several concentrations.)

Test [2] in a line: qHTS of pediatric cancer cell lines to identify multiple opportunities for drug repurposing: Primary screen for SK-N-MC cells (AID 1347093). The procedure, abridged:
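Metabolically active cells were quantified by ATP-dependent luminescence (CellTiter-Glo, 15 min at room temperature) following 48 h treatment. Cells had been plated at 500-1,000 per well and settled for 5 h beforehand.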

A short description of test [3]: qHTS of pediatric cancer cell lines to identify multiple opportunities for drug repurposing: Primary screen for BT-37 cells (AID 1347094). The procedure, abridged:
(§1)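 Luminescence from CellTiter-Glo served as readout of metabolically active cells after 48 h compound exposure. Titrations: MIPE 11-point, from 0.78 nM; NPC 8-point, from 0.59 nM (final). Concentration-response curves came straight from the primary screen.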

Test [4] is described as follows: qHTS of pediatric cancer cell lines to identify multiple opportunities for drug repurposing: Primary screen for NB-EBc1 cells (AID 1347095). The procedure, abridged:
as §1

Test [5] can be described thus: qHTS of pediatric cancer cell lines to identify multiple opportunities for drug repurposing: Primary screen for U-2 OS cells (AID 1347096). Note: nearly all actives have a fitted effect of over 50% in size. The procedure, abridged:
(§2)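 Cells (500-1,000/well) in growth media were settled 5 h at 37 degrees C, then given compounds for 48 h. Viability was read as CellTiter-Glo luminescence. Primary runs used MIPE at 11 points (0.78 nM-46 µM) and NPC at 8 points (0.59 nM-46 µM); follow-ups used 11 points.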

The nature of test [6]: qHTS of pediatric cancer cell lines to identify multiple opportunities for drug repurposing: Primary screen for Saos-2 cells (AID 1347097). Note: nearly all actives have a fitted effect of over 40% in size. A digest of the protocol: as §1
The nature of test [7]: qHTS of pediatric cancer cell lines to identify multiple opportunities for drug repurposing: Primary screen for SK-N-SH cells (AID 1347098). Note: nearly all actives have a fitted effect of over 65% in size. A digest of the protocol: (§3)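 Cells (500-1,000/well) rested 5 h, then received compounds for 48 h; metabolically active cells were measured by CellTiter-Glo luminescence. Final concentrations spanned up to 46 µM (MIPE, 11-point) or 0.59 nM-46 µM (NPC, 8-point) in primary screens, 11-point in follow-ups.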

Test [8] in a line: qHTS of pediatric cancer cell lines to identify multiple opportunities for drug repurposing: Primary screen for NB1643 cells (AID 1347099). Note: nearly all actives have a fitted effect of over 50% in size. A digest of the protocol:
as §1

Test [9] in a line: qHTS of pediatric cancer cell lines to identify multiple opportunities for drug repurposing: Primary screen for BT-12 cells (AID 1347101). Note: nearly all actives have a fitted effect of over 25% in size. The procedure, abridged:
as §3

Test [10] is described as follows: qHTS of pediatric cancer cell lines to identify multiple opportunities for drug repurposing: Primary screen for LAN-5 cells (AID 1347100). The procedure, abridged: as §2

Where “and” joins values, the source holds several entries; their conditions need not be identical. Equal entries are not always repeated. Results filed as inconclusive are left out. Calls of active or inactive are those of the source. Calls come from the whole dose curve; as a rule, active = well fitted curve in the direction sought with a large enough effect; inconclusive = small, poorly fitted or top-dose-only effect, or another doubt; inactive = no such curve, though single readings can be large; an effect the other way counts as inactive or inconclusive.
Potency is the fitted concentration of half-maximal effect.

Turning to `Cc1oc(=O)oc1CN1CCN(c2cc3c(cc2F)c(=O)c(C(=O)O)c2n3C(C)S2)CC1` (centres undefined), the Potency result in test [1], in test [2], in test [3], in test [4], in [5] and in test [6] was “inactive” each time. The Potency entry in test [7], in [8] and in test [9] was “inactive” throughout.

Turning to `CC[C@H](NC(C)C)[C@H](O)c1ccc(O)c2[nH]c(=O)ccc12`, the Potency result in [1], in test [2], in [3], in test [4], in test [5] and in test [6] was “inactive” each time. The Potency entry in [7], in test [8] and in [9] was “inactive” throughout.

`CCCCOc1ccc(CC(=O)NO)cc1`: the Potency in test [1] is 16.8 µM (active) and 2.96 µM (active); in test [2], 7.43 µM (active); in [3], 19.5 µM (active); in test [4], 18.7 µM (active); in test [5] it was 26.6 µM (active); in [6], 23.5 µM (active). The Potency in [7] is 19.2 µM (active). In addition, the Potency result in test [9] is “inactive”.

Take `CN1CCCC(n2nc(Cc3ccc(Cl)cc3)c3ccccc3c2=O)CC1` (centres undefined): the Potency in test [1] is 935 nM (active); in [2] it was 0.833 µM (active); in [3] it was 2.43 µM (active); in [4], 1.18 µM (active); in [5] it was 9.35 µM (active); in test [6], 2.35 µM (active). Moreover, the Potency in test [7] is 27.3 µM (active) and 4.82 µM (active); in [10], 662 nM (active); in test [9], 2.73 µM (active).

Regarding `COc1c(N2CCNC(C)C2)c(F)cc2c(=O)c(C(=O)O)cn(C3CC3)c12` (centres undefined), the Potency result in test [1], in [2], in test [3], in test [4], in test [5] and in test [6] was “inactive” in each case. In addition, the Potency entry in [7], in test [8] and in test [9] was “inactive” in each case.

Regarding `CC1=CC(=O)c2ccccc2C1=O`, the Potency was 13.3 µM (active) and 14.8 µM (active) in [1]; 21.1 µM (active) and 148 nM (active) in [2]; 7.43 µM (active) in test [4]; 18.7 µM (active) in test [6]; 21.7 µM (active) in [7]; 16.6 µM (active) in [8]. In addition, the Potency in test [10] is 16.8 µM (active) and 23.5 µM (active). For the same compound, the Potency result in test [3], in test [5] and in test [9] was “inactive” each time.

Regarding `CNC(=O)c1cc(Oc2ccc(NC(=O)Nc3ccc(Cl)c(C(F)(F)F)c3)cc2)ccn1`, the Potency in test [1] was 2960 nM (active); in test [2] it was 3.32 µM (active); in [3] it was 21.7 µM (active); in [4] it was 5.26 µM (active); in test [5] it was 18.7 µM (active); in [6], 18.7 µM (active). Besides, the Potency is 19.2 µM (active) and 15.4 µM (active) in test [7]; 4.69 µM (active) in test [8]; 20900 nM (active) in [10]; 17.2 µM (active) in [9].

As to `C1CCC(C(CC2CCCCN2)C2CCCCC2)CC1` (centres undefined), the Potency in [1] was 10.6 µM (active) and 23.5 µM (active); in test [2] it was 11.9 µM (active); in [3] it was 34.7 µM (active) and 30.6 µM (active); in test [4], 26.4 µM (active); in test [6] it was 13.3 µM (active) and 33.2 µM (active); in test [7], 15.4 µM (active). In addition, the Potency in test [8] is 21.1 µM (active); in test [9], 5.5 µM (active) and 30.6 µM (active). Also, the Potency entry in test [5] is “inactive”.

Regarding `N[C@@H](C(=O)N[C@@H]1C(=O)N2C(C(=O)O)=C(Cl)CS[C@H]12)c1ccccc1`, the Potency result in test [1], in test [2], in [3], in [4], in test [5] and in test [6] was “inactive” throughout. In addition, the Potency entry in test [7], in [8] and in [9] was “inactive” in each case.

As for `Cc1ncc([N+](=O)[O-])n1CCO`, the Potency entry in [1], in test [2], in test [3], in test [4], in [5] and in test [6] was “inactive” throughout. Moreover, the Potency result in test [7], in [8] and in [9] was “inactive” each time.

Regarding `CCc1cc(C(N)=S)ccn1`, the Potency result in test [1], in test [2], in test [3], in test [4], in test [5] and in test [6] was “inactive” each time. For the same compound, the Potency entry in [7], in test [8] and in test [9] was “inactive” throughout.

With `C[C@@H]1CN(c2c(F)c(N)c3c(=O)c(C(=O)O)cn(C4CC4)c3c2F)C[C@H](C)N1`, the Potency entry in test [1], in test [2], in test [3], in [4], in test [5] and in test [6] was “inactive” throughout. For the same compound, the Potency result in test [7], in test [8], in test [10] and in [9] was “inactive” throughout.

Consider `CCOCC(O)COc1ccc(NC(=O)CC[S+](C)C)cc1` (centres undefined), for which the Potency entry in test [1], in test [2], in test [3], in [4], in test [5] and in test [6] was “inactive” throughout. In addition, the Potency entry in [7], in test [8] and in [9] was “inactive” in each case.

Consider `CCN(CC)CCn1c(=O)c(Cc2ccc(OC)cc2)nc2ccccc21`, for which the Potency entry in test [1], in test [2], in [3], in [4], in test [5] and in [6] was “inactive” each time. The Potency result in test [7], in test [8] and in test [9] was “inactive” in each case.

Regarding `NC(=O)N1c2ccccc2CC(=O)c2ccccc21`, the Potency entry in test [1], in test [2], in test [3], in [4], in test [5] and in test [6] was “inactive” throughout. Moreover, the Potency entry in [7], in test [8] and in test [9] was “inactive” each time.

For the compound `COc1ncnc(NS(=O)(=O)c2ccc(N)cc2)c1OC`, the Potency result in test [1], in test [2], in [3], in test [4], in test [5] and in [6] was “inactive” throughout. Further, the Potency entry in test [7], in test [8] and in [9] was “inactive” throughout.

For the compound `COC(=O)Nc1nc2ccc(Sc3ccccc3)cc2[nH]1`, the Potency in test [1] was 1.06 µM (active) and 935 nM (active); in test [2], 841 nM (active) and 590 nM (active); in test [3], 1.74 µM (active) and 3.06 µM (active); in test [4], 0.469 µM (active); in [5] it was 13.3 µM (active); in test [6], 841 nM (active) and 2.35 µM (active). The Potency in [9] is 1.74 µM (active) and 4.32 µM (active). Also, the Potency result in test [7] was “inactive”.

The values above are taken from PubChem BioAssay (NCATS).
